“And” between values parts separate entries of the source, which are not always exact repeats. Equal entries are not always repeated. Records with an inconclusive call do not appear. Some compounds were tested as several samples or in several runs, with calls that do not always agree. The source made the active and inactive calls. Unless noted, how the calls were made is not given here.
Tests used:
[1] = liver-stage malaria parasite load reduction – cell-based, known kinase inhibitor set, luminescence, hepatoma host viability (AID 624392); conditions: Plasmodium liver stage in hepatoma cells, luciferase luminescence, concentration not given here; liver cell % of control: measured here: host liver cell viability; parasite % of control: stronger effect = lower value;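 further: infected cells incubated roughly two days before readout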
[2] = altered dexamethasone sensitivity, NF-kB reporter, cell-based, luciferase, IL-1B stimulus (AID 624486); conditions: IL-1B + dexamethasone, luminescence; percent of negative control (+Dex): actives lie on both sides, concentration not given here; z-score: measured here: IL-1B alone, no Dex;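 on percent of negative control (+Dex): 100% = mean signal of vehicle control wells on the plate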
[3] = C. elegans survival during P. aeruginosa infection – whole organism (AID 651566);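 further: tested at 14 µM; sign flipped so higher z means a lower ratio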; conditions: C. elegans killed by P. aeruginosa, survival ratio
[4] = pro-inflammatory signaling induction in mouse macrophages – cell-based, murine, luminescence (AID 652131); conditions: murine macrophage pro-inflammatory reporter, stronger effect = higher value
[5] = molecular target: Cellular tumor antigen p53 (Homo sapiens) (UniProt P04637); assay: GFP-p53 level modulators in HPV16+ cells – imaging, known kinase inhibitor set, EGFP/DsRed ratio (AID 1053116); conditions: GFP-p53 stability, stronger effect = higher value; EGFP object count: measured here: GFP-p53 positive objects count;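 further: cells exposed to compounds for 24 h at 37 °C before reading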
[6] = inducers of IRF3 signaling, differentiated THP-1 – cell-based, PMA-stimulated THP-1, luminescence (AID 1053176); conditions: PMA-differentiated THP-1, IRF3 reporter luminescence; stronger effect = higher value
[7] = MELAS cybrid and Rieske KO viability enhancers – cell-based, MELAS cybrids, Rieske KO mouse fibroblasts, CellTiter-Glo, primary screen (AID 1508586;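 active means mean z-score across replicates of 1.96 or higher in either the MELAS or the Rieske mutant cell line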;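 further: z relative to plate mean and SD of compound and empty wells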); conditions: low glucose
[8] = viability loss in pontine glioma line – cell-based, SU-DIPG-XVII, MIPE5.0, CellTiter-Glo, qHTS, dose response (AID 1347060; cut-off not given, nearly all actives have AC50 up to about 26 µM;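 further: cells exposed to compound for 48 hours before viability readout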); conditions: CellTiter-Glo ATP luminescence
[9] = viability loss in pontine glioma line – cell-based, JHH-DIPG-1, MIPE4.0, CellTiter-Glo, qHTS, dose response (AID 1347062; cut-off not given, nearly all actives have AC50 up to about 27 µM); conditions: JHH-DIPG-1 viability, CellTiter-Glo ATP luminescence
[10] = viability loss in pontine glioma line – cell-based, SU-DIPG-IV, MIPE4.0, CellTiter-Glo, qHTS, dose response (AID 1347063; cut-off not given, nearly all actives have AC50 up to about 30 µM;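 further: compound exposure lasted 48 hours before the viability readout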); conditions: CellTiter-Glo ATP luminescence
[11] = viability loss in pontine glioma line – cell-based, SU-DIPG-XXV, MIPE5.0, CellTiter-Glo, qHTS, dose response (AID 1347065; cut-off not given, nearly all actives have AC50 up to about 26 µM;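 further: cells exposed to compound for 48 hours before ATP readout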); conditions: CellTiter-Glo ATP luminescence
[12] = growth inhibition of DIPG cells – cell-based, MIPE4.0 library, CellTiter-Glo luminescence, qHTS (AID 1347066; cut-off not given, nearly all actives have AC50 up to about 30 µM;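 further: cells exposed to compound for 48 hours before readout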); conditions: SU-DIPG-VI viability, CellTiter-Glo ATP luminescence
[13] = growth inhibition of DIPG cells – cell-based, MIPE5.0 library, qHTS (AID 1347068; cut-off not given, nearly all actives have IC50 up to about 30 µM); conditions: SU-DIPG-XXV viability
[14] = P. berghei load reduction in hepatocytes – cell-based, HepG2, luciferase luminescence, HepG2 viability, primary screen (AID 624349; in the data active means parasite load remaining mostly below about 12%, no sharp cut-off; inactive means mostly above about 10%;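 further: 100% = mean of DMSO negative control wells on the same plate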); conditions: P. berghei liver stage in HepG2, luciferase luminescence, concentration not given here; parasite load remaining: stronger effect = lower value; viability: measured here: HepG2 viability without parasites
[15] = viability loss with induced miR-34 in A549 – imaging, A549 dox-inducible miR-34, nuclei and caspase counts, primary screen (AID 1347080;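 active means compounds whose cell count with miR-34 switched on is under 0.7 times the count with it off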); conditions: A549 miR-34 inducible, Hoechst nuclei count, 48 h
[16] = galactose survival enhancers in mitochondrial complex I cybrids – cell-based, galactose medium, ATP luminescence, primary screen (AID 1645843;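 active means z-score of at least 1.8 in each of two replicates, scored against plate mean and spread of sample wells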;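 further: positive z means more ATP and so rescue of galactose-driven cybrid death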); conditions: complex I mutant cybrid cells, 72 h, stronger effect = higher value
[17] = MELAS cybrid survival, CellTiter-Glo 48 h, stronger effect = higher value
[18] = Rieske KO mouse fibroblast survival, CellTiter-Glo 72 h

Sequence of Cellular tumor antigen p53 (Homo sapiens) (P04637 whole entry, looked up): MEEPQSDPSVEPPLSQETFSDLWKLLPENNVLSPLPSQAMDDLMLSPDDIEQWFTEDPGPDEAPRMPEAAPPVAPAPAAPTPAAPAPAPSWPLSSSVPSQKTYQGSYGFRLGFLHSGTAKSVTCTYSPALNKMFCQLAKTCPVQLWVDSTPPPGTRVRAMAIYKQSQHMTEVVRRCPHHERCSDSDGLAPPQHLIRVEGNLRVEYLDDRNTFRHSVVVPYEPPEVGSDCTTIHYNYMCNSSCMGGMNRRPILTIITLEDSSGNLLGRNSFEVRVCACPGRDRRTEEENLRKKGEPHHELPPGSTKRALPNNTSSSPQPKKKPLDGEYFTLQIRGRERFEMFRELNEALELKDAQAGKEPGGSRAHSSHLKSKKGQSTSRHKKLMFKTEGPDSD

Q: For Cc1ccc(NC(=O)c2ccoc2)cc1-c1ccc(C(=O)NCC2CC2)cc1, which liver cell % of control [1] is on record?
A: Its liver cell % of control is 104%.

Q: And the parasite % of control [1]?
A: The parasite % of control was 120% (inactive).

Q: What about the percent of negative control (+Dex) [2] of the same molecule?
A: Its percent of negative control (+Dex) is 99.5% (inactive).

Q: And the z-score [2]?
A: Its z-score is 0.73.

Q: What about the z-score [3] of the same molecule?
A: Its z-score is 0.02 (inactive).

Q: What about the z-score [4] of the same molecule?
A: Its z-score is -0.057 (inactive).

Q: What about the EGFP object count [5] of the same molecule?
A: The EGFP object count was 2.

Q: And the EGFP/DsRed ratio [5]?
A: Its EGFP/DsRed ratio is 0.0344 (inactive).

Q: And the fraction signal [6]?
A: Its fraction signal is -0.016 (inactive).

Q: And the z-score [7, 17]?
A: The z-score was -1.06 (inactive).

Q: What about the z-score [7, 18] of the same molecule?
A: Its z-score is -0.276.

Q: What does the source list for COc1cccc(-c2c[nH]c3c(N/N=C/c4ccncc4)ncnc23)c1?
A: liver cell % of control [1]: 72.3%; parasite % of control [1]: 30.4% (inactive); percent of negative control (+Dex) [2]: 129% (inactive); z-score [2]: -0.36; z-score [3]: -0.245 (inactive); z-score [4]: -1.59 (inactive); EGFP object count [5]: 4; EGFP/DsRed ratio [5]: 0.121 (inactive); fraction signal [6]: 0.002 (inactive); z-score [7, 17]: -0.187 (inactive); z-score [7, 18]: 0.000787

Q: What does the source list for CCn1c(-c2nonc2N)nc2c(C#CC(C)(C)O)ncc(OC[C@@H]3CCCN3)c21?
A: liver cell % of control [1]: 81.5%; parasite % of control [1]: 41.7% (inactive); percent of negative control (+Dex) [2]: 104% (inactive); z-score [2]: -0.32; z-score [3]: -0.14 (inactive); z-score [4]: 5.3 (inactive); EGFP object count [5]: 11.5; EGFP/DsRed ratio [5]: 0.291 (inactive); fraction signal [6]: 0.0025 (inactive); z-score [7, 17]: -0.59 (inactive); z-score [7, 18]: -0.205

Q: Which liver cell % of control [1] does the source give for Cn1cc(/C=C2\C(=O)Nc3cccnc32)c2ccccc21 here?
A: Its liver cell % of control is 210%.

Q: What about the parasite % of control [1] of the same molecule?
A: Its parasite % of control is 18.2% (inactive).

Q: And the percent of negative control (+Dex) [2]?
A: The percent of negative control (+Dex) was 92.5% (inactive).

Q: And the z-score [2]?
A: The z-score was 0.27.

Q: What about the z-score [3] of the same molecule?
A: The z-score was 0.915 (inactive).

Q: And the z-score [4]?
A: The z-score was 5.16 (inactive).

Q: And the EGFP object count [5]?
A: Its EGFP object count is 4.

Q: And the EGFP/DsRed ratio [5]?
A: Its EGFP/DsRed ratio is 0.0768 (inactive).

Q: What about the fraction signal [6] of the same molecule?
A: The fraction signal was -0.0095 (inactive).

Q: What about the AC50 [8] of the same molecule?
A: The AC50 was 8.33 µM (active).

Q: And the outcome [9]?
A: Its outcome is “inactive”.

Q: What about the outcome [10] of the same molecule?
A: The outcome was “inactive”.

Q: And the AC50 [11]?
A: Its AC50 is 9.34 µM (active).

Q: And the outcome [12]?
A: Its outcome is “inactive”.

Q: And the outcome [13]?
A: Its outcome is “inactive”.

Q: And the z-score [7, 17]?
A: The z-score was 0.351 (inactive).

Q: And the z-score [7, 18]?
A: Its z-score is -0.515.

Q: Which parasite load remaining [14] does the source give for Nc1nccc(-c2c(-c3ccc(F)cc3)ncn2C2CCNCC2)n1 here?
A: Its parasite load remaining is 50.2% (inactive).

Q: And the viability [14]?
A: Its viability is 61.1%.

Q: And the liver cell % of control [1]?
A: Its liver cell % of control is 79.4% and 93.7%.

Q: What about the parasite % of control [1] of the same molecule?
A: The parasite % of control was 77.2% (inactive) and 61.2% (inactive).

Q: What about the percent of negative control (+Dex) [2] of the same molecule?
A: The percent of negative control (+Dex) was 136% (inactive) and 118% (inactive).

Q: What about the z-score [2] of the same molecule?
A: Its z-score is 1.59 and 1.56.

Q: What about the z-score [3] of the same molecule?
A: Its z-score is -0.995 (inactive) and 0.19 (inactive).

Q: And the z-score [4]?
A: The z-score was 15.2 (active) and 4.36 (inactive).

Q: And the EGFP object count [5]?
A: The EGFP object count was 12.5 and 3.

Q: What about the EGFP/DsRed ratio [5] of the same molecule?
A: Its EGFP/DsRed ratio is 0.0782 (inactive) and 0.0295 (inactive).

Q: What about the fraction signal [6] of the same molecule?
A: Its fraction signal is 0.0105 (inactive) and -0.008 (inactive).

Q: What about the z-score [7, 17] of the same molecule?
A: The z-score was -0.885 (inactive) and -0.815 (inactive).

Q: What about the z-score [7, 18] of the same molecule?
A: Its z-score is 0.00861 and -0.488.

Q: Which results are given for Cc1cc(O)cc(C)c1/C=C/c1cncc(C(=O)OC(C)(C)C)c1?
A: liver cell % of control [1]: 60.8%; parasite % of control [1]: 116% (inactive); percent of negative control (+Dex) [2]: 100% (inactive); z-score [2]: 0.33; z-score [3]: 0.75 (inactive); z-score [4]: -0.067 (inactive); EGFP object count [5]: 34.5; EGFP/DsRed ratio [5]: 0.559 (inactive); fraction signal [6]: 0.0035 (inactive); z-score [7, 17]: 0.119 (inactive); z-score [7, 18]: -0.153

Q: Which results are given for N#Cc1c(NC(=O)c2ccccc2F)sc2c1CCCC2?
A: liver cell % of control [1]: 160%; parasite % of control [1]: 60.7% (inactive); percent of negative control (+Dex) [2]: 282% (active); z-score [2]: 14.4; z-score [3]: 0.24 (inactive); z-score [4]: 2.53 (inactive); EGFP object count [5]: 0; EGFP/DsRed ratio [5]: 0 (inactive); fraction signal [6]: -0.0035 (inactive); fold change ([15]; stronger effect = lower value, cell number ratio, induced over uninduced): 0.993 (inactive); fold change ([15]; measured here: relative caspase fold change +Dox/-Dox): 0.12; cell count ([15]; measured here: total cells with miR-34 induction, stronger effect = lower value): 5190; cell count ([15]; measured here: total cells without miR-34 induction): 5220; z-score [7, 17]: 0.104 (inactive) and 0.195 (inactive); z-score [7, 18]: -0.249 and 0.00256; z-score [16]: 0.305 (inactive)

Source: PubChem BioAssay
